Measured values as given in PubChem BioAssay (Tox21).
“And” between values parts separate entries of the source, which are not always exact repeats. Equal values may be shown once. Inconclusive results are not listed. A call without a number means that no potency is given here. More than one record can exist for a structure, and the calls need not agree. The source made the active and inactive calls. Unless noted, the call rests on the fitted dose curve; in most records, active means well fitted curve in the direction sought with a large enough effect in the repeat runs; inconclusive means weak or mixed curves; inactive means no such curve, though single readings can be large; an effect the other way counts as inactive or inconclusive.

Columns and labels:
[1] = qHTS assay to identify small molecule antagonists of the glucocorticoid receptor (GR) signaling pathway - cell viability counter screen (AID 720693); further: nearly all actives have a fitted effect of over 55% in size
[2] = qHTS assay for identifying genotoxic compounds that show differential cytotoxicity against isogenic chicken DT40 cell lines with known DNA damage response pathways - wild type cell line (AID 743012); further: nearly all actives have a fitted effect of over 60% in size; further: potency means the concentration at half of the fitted maximal effect
Outline: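 Wild-type DT40 cells (300/well) exposed to compounds for 40 hours at 37 C/5% CO2. Viability read by CellTiter-Glo luminescence after 30 min at room temperature.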

[3] = qHTS assay for identifying genotoxic compounds that show differential cytotoxicity against isogenic chicken DT40 cell lines with known DNA damage response pathways - Rev3 mutant cell line (AID 743014); further: nearly all actives have a fitted effect of over 55% in size; further: potency means the concentration at half of the fitted maximal effect
[4] = qHTS assay for identifying genotoxic compounds that show differential cytotoxicity against isogenic chicken DT40 cell lines with known DNA damage response pathways - Rad54/Ku70 mutant cell line (AID 743015); further: nearly all actives have a fitted effect of over 60% in size; further: potency means the concentration at half of the fitted maximal effect
[5] = qHTS assay to identify small molecule antagonists of the androgen receptor (AR) signaling pathway - cell viability counter screen (AID 743033; further: nearly all actives have a fitted effect of over 45% in size)
[6] = target: Androgen receptor (Homo sapiens) (UniProt P10275); assay: qHTS assay to identify small molecule antagonists of the androgen receptor (AR) signaling pathway (AID 743035; active means well fitted inhibition curve with a large enough effect in the signal ratio in the repeat runs, not every such curve was filed as active; the % refers to the signal ratio)
Androgen receptor (Homo sapiens), sequence (P10275 whole entry, looked up): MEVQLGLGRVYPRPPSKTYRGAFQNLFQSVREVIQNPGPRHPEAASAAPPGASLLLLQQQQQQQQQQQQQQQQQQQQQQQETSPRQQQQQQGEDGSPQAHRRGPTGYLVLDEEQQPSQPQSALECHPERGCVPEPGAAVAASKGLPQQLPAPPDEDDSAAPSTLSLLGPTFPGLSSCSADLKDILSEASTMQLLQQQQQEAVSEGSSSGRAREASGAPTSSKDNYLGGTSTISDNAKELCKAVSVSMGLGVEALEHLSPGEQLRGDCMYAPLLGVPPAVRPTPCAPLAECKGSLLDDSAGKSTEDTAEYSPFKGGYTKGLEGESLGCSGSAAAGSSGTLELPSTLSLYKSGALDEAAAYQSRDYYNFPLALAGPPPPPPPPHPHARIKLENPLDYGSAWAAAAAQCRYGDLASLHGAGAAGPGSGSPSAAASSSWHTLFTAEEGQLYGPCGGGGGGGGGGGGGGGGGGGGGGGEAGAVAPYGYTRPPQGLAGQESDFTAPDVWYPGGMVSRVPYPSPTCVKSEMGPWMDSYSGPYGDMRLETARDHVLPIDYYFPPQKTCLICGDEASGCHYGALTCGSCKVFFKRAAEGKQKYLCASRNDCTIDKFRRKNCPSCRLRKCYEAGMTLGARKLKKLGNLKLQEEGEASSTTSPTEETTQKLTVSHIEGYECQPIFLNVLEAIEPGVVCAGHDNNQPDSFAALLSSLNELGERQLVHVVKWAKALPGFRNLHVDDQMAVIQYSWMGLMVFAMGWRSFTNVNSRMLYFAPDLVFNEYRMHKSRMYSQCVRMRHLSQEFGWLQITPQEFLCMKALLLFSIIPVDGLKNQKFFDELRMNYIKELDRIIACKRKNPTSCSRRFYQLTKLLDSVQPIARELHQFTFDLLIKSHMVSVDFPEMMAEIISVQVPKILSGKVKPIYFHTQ
Outline: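 HEK293 cells stably carrying UAS-beta-lactamase reporter, 2,000/well, given compounds plus R1881 agonist and incubated 16 h at 37C. LiveBLAzer B/G FRET substrate then added for 2 h at room temperature before fluorescence reading.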

[7] = target: Androgen receptor (Homo sapiens) (UniProt P10275); assay: qHTS assay to identify small molecule agonists of the androgen receptor (AR) signaling pathway using the MDA cell line (AID 743040; further: nearly all actives have a fitted effect of over 20% in size)
Outline: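 Human breast carcinoma MDA-kb2 reporter cells (MMTV-luc, AR/GR elements) were treated for 16 h at 37C in 0% CO2 following a 5 h settling period. Signal was quantified by ONE-Glo luminescence.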

[8] = qHTS assay to identify small molecule antagonists of the androgen receptor (AR) signaling pathway using the MDA cell line - cell viability counter screen (AID 743041; further: nearly all actives have a fitted effect of over 45% in size)
Outline: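 Same-well cytotoxicity was assessed by CellTiter-Fluor in MDA-kb2 AR-luc cells after 16 h of compound treatment under R1881 agonism.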

[9] = target: Androgen receptor (Homo sapiens) (UniProt P10275); assay: qHTS assay to identify small molecule antagonists of the androgen receptor (AR) signaling pathway using the MDA cell line (AID 743042; further: nearly all actives have a fitted effect of over 55% in size; further: potency means the concentration at half of the fitted maximal effect)
Outline: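 MDA-kb2 breast carcinoma cells carrying MMTV-luciferase (AR/GR responsive) were co-treated with compounds and the agonist R1881 for 16 h at 37C. Inhibition read as ONE-Glo luminescence; CellTiter-Fluor fluorescence measured in parallel for cytotoxicity.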

[10] = qHTS assay to identify small molecule antagonists of the thyroid receptor (TR) signaling pathway - cell viability counter screen (AID 743064); further: nearly all actives have a fitted effect of over 50% in size; further: potency means the concentration at half of the fitted maximal effect
Outline: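 Plate GH3.TRE-Luc cells; incubate 4 h at 37 °C; add compound, then T3 to 1 nM final; incubate 23.5 h; add CellTiter-Fluor; incubate 30 min at 37 °C, 5% CO2; read fluorescence.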

[11] = qHTS assay to identify small molecule antagonists of the thyroid receptor (TR) signaling pathway (AID 743065); further: nearly all actives have a fitted effect of over 55% in size; further: potency means the concentration at half of the fitted maximal effect
Outline: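 GH3.TRE-Luc rat pituitary cells (two TREs driving luciferase) were dosed with compound, then stimulated with 1 nM T3 (final) for 23.5 h at 37 C. ONE-Glo luminescence was the read-out, with CellTiter-Fluor fluorescence as the cytotoxicity counter-screen.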

[12] = system: thyroid hormone receptor (rat, GH3 cells); assay: qHTS assay to identify small molecule agonists of the thyroid receptor (TR) signaling pathway (AID 743066; calls by dose curve)
[13] = target: Estrogen receptor (Homo sapiens) (UniProt P03372); assay: qHTS assay to identify small molecule antagonists of the estrogen receptor alpha (ER-alpha) signaling pathway (AID 743069; active means well fitted curve in the direction sought with a large enough effect in the signal ratio in the repeat runs, not every such curve was filed as active; the % refers to the signal ratio)
Estrogen receptor (Homo sapiens), sequence (P03372 whole entry, looked up): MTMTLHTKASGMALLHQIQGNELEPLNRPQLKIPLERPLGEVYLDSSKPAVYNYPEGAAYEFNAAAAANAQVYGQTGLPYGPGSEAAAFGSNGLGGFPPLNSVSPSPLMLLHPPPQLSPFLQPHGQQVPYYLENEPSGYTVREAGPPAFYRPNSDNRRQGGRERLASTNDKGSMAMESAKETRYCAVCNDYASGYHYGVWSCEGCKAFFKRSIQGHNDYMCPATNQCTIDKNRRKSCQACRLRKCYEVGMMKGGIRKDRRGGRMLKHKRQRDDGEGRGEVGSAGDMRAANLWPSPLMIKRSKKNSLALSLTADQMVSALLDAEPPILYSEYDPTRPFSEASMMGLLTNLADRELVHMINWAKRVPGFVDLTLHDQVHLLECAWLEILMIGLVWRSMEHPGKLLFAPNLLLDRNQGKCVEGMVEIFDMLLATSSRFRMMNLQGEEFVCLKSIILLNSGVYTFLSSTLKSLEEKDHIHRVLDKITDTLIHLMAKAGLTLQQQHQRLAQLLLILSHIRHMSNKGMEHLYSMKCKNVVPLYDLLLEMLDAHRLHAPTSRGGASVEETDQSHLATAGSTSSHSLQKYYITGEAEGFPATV
Outline: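 Reporter cells (ER-alpha-bla, HEK293 background) are conditioned overnight in stripped-serum medium (2% charcoal-stripped FBS). Compound and 17beta-estradiol exposure runs 18 hr at 37C, 5% CO2.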

[14] = qHTS assay to identify small molecule antagonists of the estrogen receptor alpha (ER-alpha) signaling pathway - cell viability counter screen (AID 743074; calls by dose curve;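 further: HEK293 cells carrying ER-alpha-UAS-bla reporter stimulated with 17beta-estradiol; nearly all actives have a fitted effect of over 45% in size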)
[15] = target: Estrogen receptor (Homo sapiens) (UniProt P03372); assay: qHTS assay to identify small molecule agonists of the estrogen receptor alpha (ER-alpha) signaling pathway (AID 743075; calls by dose curve;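 further: HEK293 GripTite cells with ER-alpha and UAS-driven beta-lactamase reporter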; further: potency means the concentration at half of the fitted maximal effect)
[16] = target: Estrogen receptor (Homo sapiens) (UniProt P03372); assay: qHTS assay to identify small molecule agonists of the estrogen receptor alpha (ER-alpha) signaling pathway using the BG1 cell line (AID 743079); further: nearly all actives have a fitted effect of over 20% in size
[17] = qHTS assay to identify small molecule antagonists of the estrogen receptor alpha (ER-alpha) signaling pathway using the BG1 cell line (AID 743080; calls by dose curve;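 further: BG1 cells stimulated with 17beta-estradiol alongside compound; series mostly up to about 70 µM; nearly all actives have a fitted effect of over 25% in size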)
Outline: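 BG1-Luc-4E2 cells (endogenous full-length ER-alpha, 4xERE luciferase) hormone-starved 5 days in charcoal-stripped FBS, plated 4,000/well for 24 h, then compound plus 17beta-estradiol for 21.5 h at 37 C; ONE-Glo luminescence read.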

[18] = qHTS assay to identify small molecule antagonists of the estrogen receptor alpha (ER-alpha) signaling pathway using the BG1 cell line - cell viability counter screen (AID 743081);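 further: compound given together with 17beta-estradiol as the ER stimulus; series mostly up to about 70 µM; nearly all actives have a fitted effect of over 45% in size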
Aromatase (Homo sapiens) = Aromatase (Homo sapiens) (UniProt P11511); assay: qHTS assay to identify aromatase inhibitors (AID 743083); further: nearly all actives have a fitted effect of over 55% in size; further: potency means the concentration at half of the fitted maximal effect
Aromatase (Homo sapiens), sequence (P11511 whole entry, looked up): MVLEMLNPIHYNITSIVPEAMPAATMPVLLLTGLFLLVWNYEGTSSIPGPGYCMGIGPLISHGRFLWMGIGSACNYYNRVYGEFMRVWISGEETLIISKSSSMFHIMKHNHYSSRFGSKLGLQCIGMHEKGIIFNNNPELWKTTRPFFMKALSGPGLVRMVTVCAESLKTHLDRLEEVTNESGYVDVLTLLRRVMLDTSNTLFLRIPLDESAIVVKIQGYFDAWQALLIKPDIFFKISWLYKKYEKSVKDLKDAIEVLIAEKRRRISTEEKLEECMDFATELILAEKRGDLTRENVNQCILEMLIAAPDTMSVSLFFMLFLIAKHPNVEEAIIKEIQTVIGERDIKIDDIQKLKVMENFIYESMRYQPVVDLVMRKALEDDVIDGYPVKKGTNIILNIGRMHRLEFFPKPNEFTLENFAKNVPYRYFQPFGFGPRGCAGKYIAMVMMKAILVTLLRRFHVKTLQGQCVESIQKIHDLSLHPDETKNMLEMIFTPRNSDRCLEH

[19] = target: Androgen receptor (Homo sapiens) (UniProt P10275); assay: qHTS assay to identify small molecule agonists of the androgen receptor (AR) signaling pathway (AID 743036; active means well fitted activation curve with a large enough effect in the signal ratio in the repeat runs, with a control signal flat, not every such curve was filed as active; the % refers to the signal ratio)
Outline: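 Reporter line: GeneBLAzer AR-UAS-bla-GripTite (HEK293). Steps: plate cells, 4 h rest, add compounds, 16 h at 37C, add LiveBLAzer B/G substrate, 2 h at RT, read fluorescence.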

SMILES | Potency [1] | Potency [2] | Potency [3] | Potency [4] | outcome [5] | Potency [6] | Potency [7] | Potency [8] | Potency [9] | Potency [10] | Potency [11] | outcome [12] | Potency [13] | outcome [14] | Potency [15] | Potency [16] | Potency [17] | Potency [18] | Potency (Aromatase (Homo sapiens)) | outcome [19]
Cc1cccc(Nc2cc(Cl)nc(SCC(=O)O)n2)c1C | inactive | inactive | inactive | inactive | inactive | inactive | inactive | inactive | inactive | inactive | inactive | inactive | inactive | inactive | inactive | inactive | inactive | inactive | inactive | 
CN(C)Cc1cc(CN(C)C)c(O)c(CN(C)C)c1 | inactive | inactive | inactive | inactive | inactive | inactive | inactive | inactive | inactive |  | inactive | inactive | inactive | inactive | inactive | inactive | inactive | inactive | inactive | inactive
O=C(O)CN(CC(=O)O)CC(=O)O | inactive | inactive | inactive | inactive | inactive |  |  | inactive |  | inactive | inactive | inactive | inactive | inactive | inactive | inactive | inactive | inactive | inactive | 
CC1=NN(c2ccccc2)C(=O)C1 | inactive | inactive | inactive | inactive | inactive |  |  | inactive |  | inactive | inactive | inactive | inactive | inactive | inactive | inactive | inactive | inactive | inactive | 
CC(=O)OC/C=C(C)/C=C/C=C(C)/C=C/C1=C(C)CCCC1(C)C | inactive | 61.1 µM (active) | inactive and 59.6 µM (active) and 54.5 µM (active) | 47.4 µM (active) and 30.6 µM (active) | inactive |  |  | inactive |  | inactive | inactive | inactive | inactive | inactive | inactive and 33.8 µM [activator] (active) | inactive | inactive | inactive | inactive | 
C[C@]12C[C@H](O)[C@H]3[C@@H](CCC4=CC(=O)CC[C@@]43C)[C@@H]1CC[C@@H]2C(=O)CO | inactive | inactive | inactive | 48.6 µM (active) | inactive |  |  | inactive |  | inactive | inactive | inactive | inactive | inactive | inactive | inactive | inactive | inactive | inactive | 
NCCNc1cccc2ccccc12 | inactive | inactive | inactive and 54.4 µM (active) | inactive | inactive | inactive | inactive | inactive | inactive and 54.4 µM (active) | 27.3 µM (active) and 29.9 µM (active) | 26.6 µM (active) and 54.4 µM (active) and 59.6 µM (active) | inactive |  | inactive |  |  |  |  | inactive | inactive
CC(C)=CCC/C(C)=C/CO | inactive | inactive | inactive | inactive | inactive |  |  | inactive |  |  | inactive | inactive |  | inactive |  |  |  | inactive |  | inactive
CN(C)C=O | inactive | inactive | inactive | inactive | inactive |  |  | inactive |  | inactive | inactive | inactive | inactive | inactive | inactive | inactive | inactive | inactive | inactive | 
NC(=O)OCC(COC(N)=O)c1ccccc1 | inactive | inactive | inactive | inactive | inactive | inactive | inactive | inactive | inactive |  | inactive | inactive | inactive | inactive | inactive | inactive | inactive | inactive | inactive | inactive
Cc1cccc(C)c1O | inactive | inactive | inactive | inactive | inactive | inactive | inactive | inactive | inactive | inactive | inactive | inactive | inactive | inactive | inactive | inactive | inactive | inactive | inactive | inactive
C[C@]12CC[C@@H]3c4ccc(O)cc4C[C@@H](CCCCCCCCCS(=O)CCCC(F)(F)C(F)(F)F)[C@H]3[C@@H]1CC[C@@H]2O (stereo not given in full) | inactive | 8.41 µM (active) | 11.9 µM (active) and inactive | 6.68 µM (active) | inactive | inactive | inactive | inactive | inactive |  | 4.2 nM (active) and 0.7 nM (active) | inactive |  | inactive |  |  |  | inactive | 59.6 nM (active) and 15.3 nM (active) | inactive
COc1cc(C=O)ccc1O | inactive | inactive | inactive | inactive | inactive |  | inactive | inactive | inactive |  | inactive | inactive |  | inactive | inactive | inactive | inactive | inactive | inactive | inactive
